± gives the standard deviation.
What follows are sequences tested on MILI (PIWIL2) piRISC loaded with L1MC piRNA (26 nt) (assay: pre-steady-state target cleavage rate (min^-1); guide: L1MC piRNA 5'p-UAACUAAAUACUAUGCAAGCUGUAGG; MIWI and MILI are mouse PIWI proteins and EfPiwi is from a freshwater sponge; tags in brackets are library labels; higher = faster piRNA-guided slicing of the target). Details: auxiliary factor: 500 nM mouse GTSF1.
Outline: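 Three pooled Cleave-'n-Seq trials supplied the data, with k3 capped at 0.0001 min^-1. In each, […] transcribed, DNA-blocked target RNA library and 1 nM active affinity-purified piRISC with one synthetic guide reacted in HEPES–potassium acetate buffer at 33 °C for 0–8 or 0–960 min, with or without 500 nM GTSF1 partner protein. Uncleaved targets were sequenced and normalised to depth and to weakly complementary targets. A burst-and-steady-state fit provided the pre-steady-state cleavage rate.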
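Also: 1 nM active piRISC with 0.1 nM target library at 33 °C single turnover.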

Sequence	pre-steady-state target cleavage rate
UCCUGGAUGAGCAAGCAUAGUAUUUAGAAA	0.0674 ± 0.015
UCCUGGAUGUCCUAGCAUAGUAUUUAGUAA	0.143 ± 0.031
UCCUGCUACAGCUAGCAUAGUAUUUACAAA	0.0708 ± 0.018
UCCUGGAUGUCGAUGCAUAGAAUUUAGUUA	0.0057 ± 0.0026
UCCUGGAUGUCGAUGCAUAGUAAUUAGUAA	0.0439 ± 0.013
UCCUGGAUCAGCUUGCUUAGAAUUUAGUUA	0.0318 ± 0.0073
UCCUGGAACAGCUUGGAUAGUAUUUAGAUA	0.137 ± 0.024
UCCUGGAUGUCGAUGCAUACUAUUUAGUUA	0.0178 ± 0.0056
UCCUGGAUGUGCUUCGUUAGUAUUUAGAAA	< 0.0001
UCCUGGAUGUGCUUGCAUAGUAAUUACUUA	0.00537 ± 0.0033
UCCUCCUACAGCUUGCAAUGUAUUUACAAA	0.0431 ± 0.011
UCCUGGAUGUCCUUGCAUAGUAUUAACUUA	0.0115 ± 0.0049
UCCUGGAUGUGCUUGCAUUGUAUUUAGAAA	0.0114 ± 0.0047
UCCUGGAUGUGCUUGCAUUGUAUUUUGUUA	0.0555 ± 0.015
UCCUGGAUGUCGAACGAUGGUAUUUAGUUA	< 0.0001
UCCUGGAUGUCCUUGCAUAGUAUUUAGUGUA	0.0384 ± 0.012
UCCUGGAUGUCCAUGCAUAGUAUUUUGUUA	0.00776 ± 0.0045

Sequence	pre-steady-state target cleavage rate
UCCUGGAUGUCCUUGCAUACUAUUUUGUUA	0.00525 ± 0.0044
UCCUGGAUCAGCUUCGAUAGUAUUUACAAA	0.00974 ± 0.005
UCCUGGUACAGCUUGCAAAGUAUUUACAAA	0.0115 ± 0.0055
UCCUGGAUGUCCUUGCAUACUAUUAAGUUA	0.0099 ± 0.0049
UCCUCCUACAGCUUGCAUAGUUAAUUCAAA	0.0506 ± 0.016
UCCUGCUACAGCUUGCAUUCUAUUUAGUAA	0.0252 ± 0.0088
UCCUGGAUGUGCUUGCUUAGUAUUUAGAUA	0.141 ± 0.032
UCCUGGAUGUCGAUGCAUAGUAUUUACUUA	0.0276 ± 0.01
UCCUGGAUGUCGAAGCAUAGUAAUUAGUUA	0.00988 ± 0.0037
UCCUGGAUGUCCUAGCAUAGAAUUUAGUUA	0.00538 ± 0.004
UCCUGGAUGUGCUUCGAUAGUAUUUAGUUA	0.0415 ± 0.0078
UCCUGGAUGUCGUUGCUUAGUAUUUAGAUA	0.0162 ± 0.0057
UCCUGGAUGUCGAUUCAUAGUAUUUAGUUA	0.0157 ± 0.0044
UCCUGGAUGAGCUUGCAUAGUAAUUUGUUA	0.0508 ± 0.018
UCCUGGAACAGCUUGCAUUGUAUUUACUUA	0.163 ± 0.028
UCCUGGAUGUGCUUGCAUAGUUUUAAGUUA	0.0104 ± 0.0059

From the supplement of paper PMC10338343
